# Bioassay records (PubChem BioAssay)
# beta cell repl – MIN6 beta-cell proliferation induction; MIN6 cells proliferation, ATPlite luminescence, 48 h; cells starved in 0.2% serum; 100% = growth in 10% serum; proliferation, % at 10 µM; actives 0.29% (n = 330,000); AID 2380;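 active means compounds whose signal lies at least 3.5 SD above the mean of all wells on their plate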;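 further: 0% = DMSO-treated cells in low-serum medium and 100% = 10% serum control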
# aDG glyco up – alpha-DG glycosylation activation | activation, % at 10 µM | actives 0.22% (n = 360,000) | Pro5-aDG cells, alpha-DG glycosylation AlphaScreen (IIH6); 0% Pro5, 100% B10-LARGE cell signal;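 active means activation of at least 8% versus controls, or a plate z-score of at least 8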;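 further: Pro5 are CHO cells carrying HIG-tagged alpha-DG that lacks glycosylation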
# m-calpain inh – calpain II (pig) inhibition. purified calpain II, fluorogenic peptide substrate, 30 min. AID 1236. inhibition, % at 16 µM. actives 0.37% (n = 220,000);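 active means inhibition above about 50%, limit read from the data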
# FAS-TE inh – inhibitors of human fatty acid synthase thioesterase domain | actives 0.67% (n = 360,000) | P49327 | recombinant FAS-TE, OMFH fluorogenic substrate, fluorescence endpoint | inhibition, % at 15 µM;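 active means compounds whose normalised, plate-corrected inhibition of enzyme fluorescence in the single-dose primary screen is 50% or more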;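 further: 0% = DMSO with enzyme and 100% = substrate without enzyme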
# H9c2 protect – protects H9c2 cardiomyocytes from peroxide injury; H2O2 injury protection, ATPLite, 2 h; protection from H2O2 cell death, % at 20 µM; actives 0.63% (n = 360,000); AID 588492;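 active means compounds giving at least 50% protection of heart cells from peroxide-induced death in the single-dose screen, raw or plate-pattern-corrected value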;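 further: 0% = DMSO wells with peroxide and 100% = DMSO wells without peroxide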
# H9c2 TAG inh – inhibitors of triacylglycerol accumulation. H9c2 cells, Nile Red lipid (TAG) fluorescence; cells loaded with 200 µM oleic acid. inhibition, % at 12.5 µM. actives 0.66% (n = 230,000);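 active means pattern-corrected inhibition of lipid staining of at least 50% with the nuclear-stain viability signal not falling by more than 50%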;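 further: 0% = DMSO wells and 100% = triacsin C control wells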
# FAS-TE conf – confirmation of human fatty acid synthase thioesterase inhibitors. shares compounds with FAS-TE inh. recombinant FAS-TE, OMFH fluorogenic substrate, fluorescence. inhibition, % at 15 µM. actives 45% (n = 2,300). AID 624325;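 active means compounds inhibiting the enzyme by at least 50% at 15 µM in any one of the replicates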;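 further: 0% = enzyme with DMSO only and 100% = wells lacking enzyme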
# * marks the source's active call; other numbers are inactive results; . = no result given. Shown are actives, neighbours in structure and some others; about 2.3% of the full set was active somewhere.
SMILES,beta cell repl,aDG glyco up,m-calpain inh,FAS-TE inh,H9c2 protect,H9c2 TAG inh,FAS-TE conf
COc1ccc(C(=O)NCC(=O)OCC(=O)NC2CCCCCC2)cc1OC,3.1,0.5,.,-5.7,0.8,-6.0,.
CCCn1nc(NC(=O)c2cccs2)c2cc3cc(OC)ccc3nc21,-3.9,0.4,-139.7,14.5,19.9,11.0,.
CC(C)(C)N1C(=O)[C@H]2[C@@H](c3ccc(Br)cc3)N3C(=O)N(c4ccccc4)C(=O)[C@@]3(Cc3ccccc3)[C@H]2C1=O,-7.0,0.9,.,87.0*,1.8,.,2.4
CCCCN1C(=O)C(CC(=O)NC2CCCC2)CC(C(=O)N2CCCCCC2)=C1C (centres undefined),.,0.0,.,-2.2,.,.,.
Cc1ccc(S(=O)(=O)N(CC(O)CN2C(=O)NC(C)(C)C2=O)c2cccc(C)c2)cc1 (centres undefined),0.8,0.1,-8.1,-6.6,1.7,-7.2,.
CNC(=O)c1cc(NC(=O)N(CCC#N)CCN(C(=O)NC(Cc2ccccc2)C(=O)NC(CC(C)C)C(=O)NC)c2ccccc2)ccc1OC (centres undefined),.,0.1,.,-2.1,1.2,5.2,.
CCOc1ccc(NC(=O)c2cn(-c3ccc(OCC)cc3)c(=O)c3cc(OC)c(OC)cc23)cc1,-4.7,0.6,-105.0,11.0,8.4,23.8,.
Cc1c(Cl)c(=O)oc2cc(OCC(=O)NCc3cccs3)ccc12,-2.0,-0.1,-286.3,57.1*,3.2,3.4,10.9
COc1ccc(C(CCN2CCCC(C)C2)c2c(OC)cc(OC)c3c(-c4ccccc4)cc(=O)oc23)cc1 (centres undefined),-7.9,-0.6,-26.2,5.6,-18.0,102.9,.
O=C(NCCN1C(=O)S/C(=C\c2ccc(Cl)c([N+](=O)[O-])c2)C1=O)C1=COCCO1,-7.3,0.2,.,52.5*,-12.4,15.6,40.5
COC(=O)c1ccc(OC(=O)c2cccnc2SC)cc1,-0.9,0.0,.,14.9,-2.8,.,.
CC(C)(C)OC(=O)C[C@@H]1C/C=C\C[C@@H](CC(=O)NCCO)C(=O)N[C@H](Cc2ccccc2)COC1=O,-1.4,-0.3,.,-10.2,0.1,-5.3,.
O=C(COC(=O)c1cc(F)c(F)cc1Cl)NC1CCCCCC1,.,-0.3,.,55.6*,-2.0,-20.5,67.6*
CCc1ccc(NC(=O)CCn2nc(C)c(S(=O)(=O)N3CCCCC3)c2C)cc1,-0.6,0.5,.,5.8,-3.2,.,.
O=C1OCCN1C(=O)[C@H]1[C@H](c2ccc(Cl)cc2)C(c2ccccc2)=NN1c1ccc(Br)cc1,.,0.4,.,81.1*,18.4,5.6,38.7
O=[N+]([O-])c1ccc(Sc2nc3ccccc3o2)c([N+](=O)[O-])c1,-6.1,-0.5,-6.4,50.3*,-21.8,.,49.5*
O=[N+]([O-])c1ccc2ncnc(N3CCN(Cc4ccc5c(c4)OCO5)CC3)c2c1,1.4,0.8,.,81.7*,-16.7,-8.0,86.6*
C[C@@H]1CN([C@H](C)CO)C(=O)CCCn2nncc2CO[C@H]1CN(C)S(=O)(=O)c1ccc2ccccc2c1,.,0.1,.,-5.8,3.5,4.5,.
CCCCNC(=O)c1ccc(N2CCOCC2)c(NS(=O)(=O)c2ccc(OC)cc2)c1,0.7,-0.2,3.1,-3.8,-1.1,.,.
COC(=O)[C@]1(CC(C)C)N[C@H](c2ccc(-c3ccc4c(c3)OCO4)cc2)[C@@H]2C(=O)N(C)C(=O)[C@@H]21,-0.5,0.3,.,31.0,9.2,36.7,.
COc1ccc(-c2[nH]n(-c3ccc([N+](=O)[O-])cc3)c(=O)c2C=NCc2ccccc2)cc1,0.9,0.0,-17.7,54.5*,-7.9,16.6,1.2
COCc1c(Br)c(C)nc(OCC(=O)N/N=C/c2cc(C)n(-c3ccc([N+](=O)[O-])cc3)c2C)c1C#N,-2.8,-0.2,-77.9,61.6*,-11.5,5.6,-3.0
COc1cccc(Nc2nc(-c3cccs3)nc3ccccc23)c1,-5.4,0.7,17.0,51.0*,10.9,.,33.6
COc1ccc([C@@H]2[C@@H]3C(=O)N(C(C)(C)C)C(=O)[C@@H]3[C@]3(Cc4ccc(Cl)cc4)C(=O)N(c4cccc(C)c4)C(=O)N23)cc1,-5.4,0.8,.,82.8*,1.2,-15.0,39.0
COc1ccc(NC(=O)C(=O)N/N=C/c2cc(C)n(-c3cccc(Cl)c3Cl)c2C)c(OC)c1,-4.1,0.0,-79.9,63.1*,5.4,.,5.2
SMILES,beta cell repl,aDG glyco up,m-calpain inh,FAS-TE inh,H9c2 protect,H9c2 TAG inh,FAS-TE conf
CN(C)CCN1CCN(C(c2cc3ccccc3o2)c2nnnn2C(C)(C)C)CC1 (centres undefined),.,0.1,.,-13.0,.,.,.
COc1ccc(N2C(=NC(=O)C3CCCCC3)SC3CS(=O)(=O)CC32)cc1OC (centres undefined),2.4,-0.4,.,-0.7,-1.5,.,.
O=C(NCc1ccco1)C12CN(Cc3ccccc3)CC1C(c1ccc([N+](=O)[O-])cc1)=NO2 (centres undefined),1.3,0.2,21.6,13.5,-0.4,-27.7,.
CCc1ccc(OCC(=O)N2c3ccccc3CCc3ccccc32)cc1,-6.2,0.5,32.9,51.7*,-24.2,.,21.8
Cc1cc(NC(=O)c2cnn3c(C(F)F)cc(-c4ccccc4)nc23)no1,-0.1,-0.3,14.1,24.7,20.0,17.6,.
N#Cc1cc(-c2ccccc2)nc(Oc2ccccc2)n1,4.8,0.1,-12.1,68.7*,-6.9,.,45.3*
CCCCn1c(N)c(N(CC)C(=O)CCNC(=O)NC23CC4CC(CC(C4)C2)C3)c(=O)[nH]c1=O,-0.1,0.1,.,-4.0,0.8,6.7,.
COc1ccccc1NS(=O)(=O)c1cc(NC(=O)c2sccc2C)ccc1N1CCCC1,-2.7,0.5,-71.9,58.4*,2.0,2.1,3.3
O=C(c1ccc2c(c1)OCO2)N1CCC2(CC1)Oc1ccc(Cl)cc1C(=O)C21CC(c2ccccc2)=NO1 (centres undefined),-7.2,-0.4,-83.6,53.7*,4.9,27.6,6.2
Cc1ccc(C(=O)CC2C(=O)N(c3ccccc3)C(=S)N2c2ccccc2)cc1 (centres undefined),-5.5,0.2,-30.6,52.8*,-2.3,.,16.4
CC(C)(C)C(c1nc2ccccc2[nH]1)n1c(-c2cc(Cl)cc(Cl)c2)nc2ccccc21 (centres undefined),.,0.0,.,.,.,.,.
CCOCCCn1c(=NC(=O)c2ccco2)c(C(=O)OCC)cc2c(=O)n3cccc(C)c3nc21,4.2,0.2,-325.2,66.7*,29.5,5.5,2.4
O=c1c2c3nc4ccccc4nc3n(/N=C/c3ccco3)c2ncn1CCC1=CCCCC1,-4.4,-0.1,.,-8.6,0.2,.,.
O=C(CN1CCN(c2ccc(F)cc2)CC1)Nc1ccc(S(=O)(=O)N2CCOCC2)cc1,-4.9,0.0,.,4.1,1.3,.,.
COc1ccc(NC2c3ccccc3C(=O)N2c2cccnc2)cc1 (centres undefined),-2.1,0.0,-18.5,-4.7,-0.7,10.5,.
COc1ccc(-c2sc3cc4c(cc3c2-c2ccc3c(c2)OCCO3)OCO4)cc1,-6.1,-0.4,.,30.4,-6.7,4.0,.
CC(C(=O)NC1CCCC1)n1c(-c2ccccn2)nc2ccccc21 (centres undefined),.,0.5,.,.,.,.,.
